This is an account of results in ChEMBL document CHEMBL1201862, “PubChem BioAssay data set” (2004).

About 2,100 (0.53%) of roughly 400,000 compounds were called active. Roughly 14% stayed inconclusive and do not appear here. The rule behind the calls is not given here. Shown is part of a subset that was picked to be rich in actives.

The target in the assay is Ataxin-2 (Homo sapiens) (UniProt Q99700). The assay is described as follows: qHTS for Inhibitors of ATXN expression. The class given is functional.
Ataxin-2 (Homo sapiens), sequence (Q99700 whole entry): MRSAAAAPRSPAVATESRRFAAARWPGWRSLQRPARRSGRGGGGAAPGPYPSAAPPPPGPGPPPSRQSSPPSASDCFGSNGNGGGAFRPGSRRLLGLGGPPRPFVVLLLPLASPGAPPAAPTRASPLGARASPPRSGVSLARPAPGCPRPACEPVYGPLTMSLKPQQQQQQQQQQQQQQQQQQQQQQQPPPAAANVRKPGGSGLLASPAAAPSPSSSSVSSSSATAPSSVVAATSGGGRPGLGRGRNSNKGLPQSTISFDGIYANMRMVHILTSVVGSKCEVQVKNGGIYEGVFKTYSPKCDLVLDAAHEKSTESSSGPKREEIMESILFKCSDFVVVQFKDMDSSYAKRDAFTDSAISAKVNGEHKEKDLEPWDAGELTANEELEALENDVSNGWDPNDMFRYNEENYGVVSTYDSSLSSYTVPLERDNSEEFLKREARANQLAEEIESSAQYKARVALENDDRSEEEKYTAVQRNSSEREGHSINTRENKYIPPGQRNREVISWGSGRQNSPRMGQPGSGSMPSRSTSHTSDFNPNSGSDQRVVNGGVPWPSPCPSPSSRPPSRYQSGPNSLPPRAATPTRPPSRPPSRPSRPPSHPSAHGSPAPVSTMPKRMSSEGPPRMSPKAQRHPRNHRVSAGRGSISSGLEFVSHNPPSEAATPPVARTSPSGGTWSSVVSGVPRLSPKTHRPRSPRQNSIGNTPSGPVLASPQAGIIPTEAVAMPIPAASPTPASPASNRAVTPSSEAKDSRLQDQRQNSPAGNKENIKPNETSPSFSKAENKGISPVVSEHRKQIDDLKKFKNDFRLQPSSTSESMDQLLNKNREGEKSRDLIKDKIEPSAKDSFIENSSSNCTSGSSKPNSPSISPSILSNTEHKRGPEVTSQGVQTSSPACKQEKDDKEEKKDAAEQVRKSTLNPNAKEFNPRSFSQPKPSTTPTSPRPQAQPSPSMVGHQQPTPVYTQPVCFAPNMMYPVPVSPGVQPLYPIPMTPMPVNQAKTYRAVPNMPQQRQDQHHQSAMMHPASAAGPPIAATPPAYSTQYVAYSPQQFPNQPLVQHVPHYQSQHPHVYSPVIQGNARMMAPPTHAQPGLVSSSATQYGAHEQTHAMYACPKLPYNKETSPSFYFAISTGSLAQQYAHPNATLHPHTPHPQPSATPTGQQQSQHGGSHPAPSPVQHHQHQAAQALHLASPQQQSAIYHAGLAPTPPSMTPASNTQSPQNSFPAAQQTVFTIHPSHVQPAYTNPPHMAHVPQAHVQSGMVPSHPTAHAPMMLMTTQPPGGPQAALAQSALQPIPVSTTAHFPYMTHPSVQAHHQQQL
For the molecule `CC(=O)Nc1ccc(NC(=O)COC(=O)c2ccccn2)cc1`, the Potency entry is “inactive”.

Consider `CN(C)CCNc1ncnc2c1sc1nc(-c3ccccc3)c3c(c12)CCCC3`, for which the Potency is 25.1 µM (active).

Turning to `O=C(O)c1cc(N/N=C/c2cccc3ccccc23)ccc1Cl`, the Potency entry is “inactive”.

As to `O=C(N[C@@H](Cc1ccccc1)C(=O)OCc1ccccc1)c1[nH]cnc1C(=O)N1CCN(c2ccccc2)CC1`, the Potency was 22.4 µM (active).

`COc1ccccc1[C@H]1C(c2cccc(Cl)c2)=NN(c2ccccc2)[C@@H]1CO`: the Potency entry was “inactive”.

On to `CCn1nc(NC(=O)COC)c2cc3cc(C)ccc3nc21`, for which the Potency entry was “inactive”.

`CCCn1c(SCc2nc(-c3ccccc3C)no2)nnc1-c1ccc(Cl)cc1`: the Potency was 39.8 µM (active).

With `Cc1cccn2c(=O)c3cc(C(=O)NCC4CCCO4)c(=N)n(CC4CCCO4)c3nc12` (stereo unspecified), the Potency result was “inactive”.

On to `O=C(Cn1cc(/C=C\[N+](=O)[O-])c2ccccc21)Nc1ccccc1`, for which the Potency is 35.5 µM (active).

Regarding `COc1cccc(/C=N/NC(=O)c2cc3cc([N+](=O)[O-])ccc3s2)c1O`, the Potency was 14.1 µM (active).

`Cc1n[nH]c(-c2cccnc2)c1N=NN(C)C`: the Potency was 23.8 µM (active).

Take `COc1cc2c3nnc(-c4ccccc4)c-3cn(Cc3ccc(F)cc3)c2cc1OC`: the Potency result is “inactive”.

Turning to `C/C(CC1CC2=C(CC1(C)C)C(C)(C)CCC2)=N\NC(N)=S` (stereo unspecified), the Potency is 35.5 µM (active).

As for `OC[C@@H]1[C@@H](c2ccccc2)C(c2ccc(F)cc2)=NN1c1ccccc1`, the Potency entry was “inactive”.

`Cc1cc(C)c2nc(NCCCNC(S)=NCCCN(C)C)c(C#N)cc2c1`: the Potency result is “inactive”.

In the case of `CC(=O)Nc1ccc(NC(=O)c2cc(=O)c3ccc(C)cc3o2)cc1`, the Potency result was “inactive”.

For the molecule `c1ccc(COc2ncnc3c2ncn3CCCNC2CCN(Cc3ccccc3)CC2)cc1`, the Potency was 39.8 µM (active).

Consider `Cc1ccc(Cl)cc1N1CCN(C(=O)c2cnn(-c3ccc(Cl)cc3)c2C2CCNCC2)CC1`, for which the Potency is 39.8 µM (active).

With `CC(C)(C)c1ccc(OCCCC(=O)Nc2cccc(S(=O)(=O)N3CCOCC3)c2)cc1`, the Potency is 28.2 µM (active).

With `COc1ccccc1C(=O)OCC(=O)NC(=O)NC1CCCC1`, the Potency entry is “inactive”.

In the case of `Cc1cc(NC(=O)CSc2nc(=O)cc(N)n2-c2ccc(C)c(C)c2)no1`, the Potency entry was “inactive”.

Take `COc1ccc(NC(=O)N(C)[C@H]2C[C@H]3c4[nH]c5ccc(-c6cccc(C)c6)cc5c4CCN3C[C@H]2[C@H](C)O)cc1`: the Potency was 39.8 µM (active).

As for `Cc1cc(NC(=O)/C(C#N)=C/c2ccc(-c3ccc(SC(F)F)cc3)o2)n(-c2ccccc2)n1`, the Potency result is “inactive”.

As for `CCc1ccccc1N1CC(c2nnc(NC(=O)c3ccco3)s2)CC1=O` (stereo unspecified), the Potency entry was “inactive”.

As to `CCCCOc1c(C(=O)Nc2ccccc2)nnn1-c1ccccc1`, the Potency result is “inactive”.

`CN1CCCC(OC(=O)c2cc(Cl)cc(Cl)c2)C1` (stereo unspecified): the Potency result was “inactive”.

Turning to `COCc1cc(C)nc2sc(C(=O)Nc3ccccc3F)c(N)c12`, the Potency entry was “inactive”.

Turning to `CCn1cc(C(=O)N2CCCC(N3CCN(c4cccc(C(F)(F)F)c4)CC3)C2)cn1` (stereo unspecified), the Potency result was “inactive”.

Consider `CC(C)Cn1nc(NC(=O)c2cccs2)c2cc3ccccc3nc21`, for which the Potency result is “inactive”.

Regarding `CCC(=O)Nc1c(OC(=O)CC)ccc2c(C)cc(=O)oc12`, the Potency result is “inactive”.

As for `O=C(CNC(=O)C1CCCCC1)OCn1nnc2ccccc2c1=O`, the Potency result is “inactive”.

`Cc1cc(C(=O)c2ccc(Cl)cc2)c(NC(=O)CCl)s1`: the Potency is 39.8 µM (active).

In the case of `CCCCC[C@H]1CN(C2CCCCC2)C(=O)[C@@H]1CC(=O)NCc1ccccc1`, the Potency is 39.8 µM (active).

As to `Cc1ccc(-c2nc3cc(Br)cnc3nc2-c2ccc(C)cc2)cc1`, the Potency result was “inactive”.

Consider `C=CCNC(=S)N/N=C(\C)c1ccccn1`, for which the Potency was 2.51 µM (active).

In the case of `COc1cc2c(cc1OC)C1=C(C#N)CC/C(=N\S(=O)(=O)c3ccccc3)N1CC2`, the Potency result was “inactive”.

Regarding `O=c1oc2cc(O)ccc2cc1-c1nc2c(s1)CCc1ccccc1-2`, the Potency entry is “inactive”.

Regarding `Cc1ccccc1Nc1nc(N)nc(CN(C)Cc2ccccc2Cl)n1`, the Potency entry was “inactive”.

With `CCN1CCN(Cc2c(O)ccc3c(C)c(-c4ccccc4)c(=O)oc23)CC1`, the Potency result was “inactive”.

On to `O=C(COc1ccccc1C(=O)NCc1ccncc1)Nc1ccc(Br)cc1`, for which the Potency result was “inactive”.

In the case of `CCN1CCc2c(C#N)c(N3CCOCC3)nc(NCCO)c2C1`, the Potency result was “inactive”.

As for `CCN(CC)c1ccc(/C=C(\C#N)c2ccccn2)cc1`, the Potency result is “inactive”.

As to `O=C(CCc1ccccc1)NC(=S)Nc1ccccc1Br`, the Potency result is “inactive”.

Turning to `CCOC(=O)c1nnn(-c2nonc2N)c1-c1ccc(Br)cc1`, the Potency entry was “inactive”.

As for `Cc1cc(OCC(=O)OCC(=O)NCC2CCCO2)ccc1Cl` (stereo unspecified), the Potency result was “inactive”.

`CN1C(=O)/C(=N\c2ccc(Cl)cc2)c2c3ccccc3c(O)c3cccc1c23`: the Potency result was “inactive”.

Turning to `CN(C)c1ccc(/C=N/N=C2/SC(CC(=O)O)C(=O)N2c2ccc(O)cc2)cc1` (stereo unspecified), the Potency result was “inactive”.

`CCN(CC)c1ccc(/C=C/c2cc(-c3ccccc3)c3ccccc3n2)cc1`: the Potency entry was “inactive”.

Regarding `CCCOC(=O)c1c(NC(=O)c2nc3ncccn3n2)sc(C(N)=O)c1C`, the Potency entry was “inactive”.

Consider `Cc1ccc(NC(=O)C2CCCN2c2nn3c(=O)cc(C)nc3s2)cc1` (stereo unspecified), for which the Potency entry is “inactive”.

For the molecule `C[C@@H](C[C@@H](O)[C@H](O)C(C)(C)O)[C@@H]1CC[C@]2(C)C3=CC[C@H]4C(C)(C)C(=O)CC[C@]4(C)[C@H]3CC[C@@]12C`, the Potency was 39.8 µM (active).

Turning to `CSc1cccc(NC(=S)N(CCCN2CCCC2)Cc2cccn2Cc2ccc(Cl)cc2)c1`, the Potency is 31.6 µM (active).

As for `CCOC(=O)c1cc2c(=O)n3ccccc3nc2n(Cc2ccccc2)c1=N`, the Potency result was “inactive”.

Turning to `O=C(COC(=O)/C=C/C(=O)OCC(=O)NC12CC3CC(CC(C3)C1)C2)NC12CC3CC(CC(C3)C1)C2`, the Potency was 31.6 µM (active).

`Oc1c(Br)cc(/C=N/Nc2ccc(Cl)nn2)cc1Br`: the Potency result is “inactive”.

For `O=C(Nc1cccc(-c2cn3c(n2)SCC3)c1)c1ccc2c(c1)OCO2`, the Potency entry is “inactive”.

In the case of `COc1ccc(Cn2c(C)nc3ccc([N+](=O)[O-])cc3c2=O)cc1`, the Potency result is “inactive”.

For the molecule `COc1ccc(OC)c2cc3ccccc3cc12`, the Potency was 17.8 µM (active).

`CC(C)C[C@@H](CN1CCC[C@H]1CN1C(=O)C(=O)NC[C@@H]1Cc1ccccc1)N1C[C@H](Cc2ccccc2)N(CC2CCCCC2)C(=O)C1=O`: the Potency is 35.5 µM (active).

Turning to `Cc1ccc(N2C(=O)CC(Sc3nc4ccccc4o3)C2=O)cc1Cl` (stereo unspecified), the Potency is 39.8 µM (active).

Consider `COCCn1c(=N)c(C(=O)NC2CCCC2)cc2c(=O)n3cc(C)ccc3nc21`, for which the Potency entry is “inactive”.
